± gives the standard deviation.
Experiments:
Settings in all cases: modulator concentration 10 µM
[1] = test system: RAW-Dual (murine macrophage reporter line); assay: NF-kB reporter (SEAP) activity fold change vs agonist alone; higher = enhanced NF-kB activity
Method in brief: (§1)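 RAW-Dual murine macrophage reporter cells were plated at 50 000 per well in 384-well plates, pin-transferred compound to 10 μM final, and pre-incubated for 1 hour at 37 °C before a PRR agonist was added and the cells incubated overnight. NF-κB activity was read from supernatant SEAP with QUANTI-Blue at 620 nm absorbance, and IRF activity from Lucia luciferase with QUANTI-Luc by luminescence. Each signal was expressed as fold change by dividing by the mean agonist-only control on the same plate. Two replicate plates were averaged, with errors obtained by propagation.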

[2] = test system: RAW-Dual (murine macrophage reporter line); assay: IRF reporter (Lucia luciferase) activity fold change vs agonist alone; higher = enhanced IRF activity
Method in brief: as §1

[3] = test system: RAW-Dual (murine macrophage reporter line); assay: viability score (confluency relative to resting cells, overnight) (fraction); higher = more viable, active = viable (0.7 or more)
Method in brief: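 RAW-Dual macrophages in 384-well plates were treated overnight with compound at 10 μM final. IncuCyte imaging recorded confluency, and IncuCyte software built two confluency masks across every imaged well. The viability score expresses confluency relative to resting cells and was judged against a cutoff, which a compound met only if both masks exceeded 70% of resting cells.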

[4] = agonist: CpG ODN 1826 0.5 ug/mL

Compound	NF-kB reporter [1, 4]	NF-kB reporter ([1]; agonist: LPS 0.1 ug/mL)	NF-kB reporter ([1]; agonist: MPLA […])	IRF reporter ([2]; agonist: 3'3'-cGAMP 10 ug/mL)	IRF reporter ([2]; agonist: LPS 0.1 ug/mL)	IRF reporter ([2]; agonist: MPLA […])	viability score [3]
CCCc1cc(=O)[nH]c(=S)[nH]1	1.37 ± 0.11	1.07 ± 0.05	1.3 ± 0.11	0.611 ± 0.028	1.03 ± 0.082	0.903 ± 0.076	1.02 (active)
O=C1NC(=O)C(=Cc2ccc(-c3cccc(Cl)c3)o2)S1	0.774 ± 0.36	0.761 ± 0.064	0.776 ± 0.064	0.747 ± 0.032	1.13 ± 0.14	1.2 ± 0.16	0.943 (active)
CCCCOc1ccc(OCCCN2CCOCC2)cc1.Cl	1.2 ± 0.09	1.27 ± 0.16	1.25 ± 0.1	0.643 ± 0.054	0.852 ± 0.051	0.836 ± 0.071	0.981 (active)
COC(=O)N[C@H](C(=O)N[C@@H](Cc1ccccc1)[C@@H](O)CN(Cc1ccc(-c2ccccn2)cc1)NC(=O)[C@@H](NC(=O)OC)C(C)(C)C)C(C)(C)C.O=S(=O)(O)O	1.78 ± 0.14	1.27 ± 0.1	1.46 ± 0.15	0.886 ± 0.064	1.02 ± 0.061	1.14 ± 0.1	1.01 (active)
CN1CCN(c2nc3c(=O)[nH]cnc3n2C2OC(CO)C(O)C2O)CC1 (configuration not stated)	0.979 ± 0.11	1.03 ± 0.071	0.904 ± 0.084	1.01 ± 0.089	1.22 ± 0.082	1.08 ± 0.25	1.01 (active)
COc1cc2nccc(Oc3ccc(NC(=O)C4(C(=O)Nc5ccc(F)cc5)CC4)cc3)c2cc1OC.O=C(O)C[C@H](O)C(=O)O	0.56 ± 0.046	0.51 ± 0.026	0.696 ± 0.019	0.103 ± 0.0071	0.317 ± 0.031	0.337 ± 0.027	0.842 (active)
COCCCOc1ccnc(CS(=O)c2nc3ccccc3[nH]2)c1C (configuration not stated)	1.24 ± 0.3	1.07 ± 0.098	1.11 ± 0.11	0.839 ± 0.029	1.22 ± 0.13	1.28 ± 0.23	0.98 (active)
COC(=O)c1ccc(-n2nnnc2SCC(=O)Nc2ccc(C)c(C)c2)cc1	0.529 ± 0.32	0.897 ± 0.057	0.98 ± 0.085	0.849 ± 0.063	1.14 ± 0.077	1.19 ± 0.15	1.02 (active)
COc1ccc(-c2oc3ccc(OC)cc3c2C(=O)Nc2ccccc2C)cc1	0.917 ± 0.047	1.17 ± 0.092	0.959 ± 0.073	1 ± 0.055	1.1 ± 0.073	1.12 ± 0.11	1 (active)
CN1CCN(c2ccc(-c3cccc(NC(=O)c4ccc5ccccc5c4)c3)nn2)CC1	0.162 ± 0.0099	0.745 ± 0.15	0.301 ± 0.11	0.664 ± 0.041	1.88 ± 0.75	1.85 ± 0.26	0.171 (inactive)
COCCOC(=O)C1=C(C)NC(C)=C(C(=O)OC(C)C)C1c1cccc([N+](=O)[O-])c1 (configuration not stated)	0.837 ± 0.07	1.05 ± 0.064	0.88 ± 0.076	1.11 ± 0.037	1.31 ± 0.18	1.11 ± 0.13	0.979 (active)
O=C(NCCN1CCOCC1)c1ccccc1Br	0.967 ± 0.081	1.13 ± 0.089	0.952 ± 0.035	1.02 ± 0.15	1.13 ± 0.12	0.897 ± 0.18	0.997 (active)
COc1cc(CNCc2ccc3ccccc3c2)cc(OC)c1	1.26 ± 0.12	0.986 ± 0.1	1.24 ± 0.1	1.19 ± 0.35	0.906 ± 0.043	2.05 ± 0.17	0.589 (inactive)
NC[C@H]1CC[C@H](C(=O)O)CC1	0.939 ± 0.1	1.06 ± 0.073	0.958 ± 0.021	0.993 ± 0.14	1.01 ± 0.061	1.13 ± 0.11	0.999 (active)
O=C(NCCN1CCN(c2ccc(F)cc2)CC1)c1ccno1	1.04 ± 0.1	0.965 ± 0.077	0.991 ± 0.026	0.982 ± 0.059	0.968 ± 0.072	0.929 ± 0.14	0.999 (active)
COc1ccc(N2C(=O)C(=Cc3ccc([N+](=O)[O-])s3)SC2=S)cc1	0.879 ± 0.17	1.55 ± 0.14	1.71 ± 0.16	0.439 ± 0.012	1.25 ± 0.23	1.2 ± 0.26	0.9 (active)
CCC1(c2cnc[nH]2)Cc2ccccc2C1	0.746 ± 0.13	1.09 ± 0.17	0.862 ± 0.055	0.764 ± 0.21	1.33 ± 0.14	0.787 ± 0.11	0.876 (active)
COc1ccc(-c2cc(C(F)F)nn2-c2ccc(S(N)(=O)=O)cc2)cc1F	0.989 ± 0.29	0.98 ± 0.05	0.993 ± 0.068	0.935 ± 0.052	1.3 ± 0.24	1.23 ± 0.18	0.998 (active)
O=C(Nc1nc(CC(=O)N2CCOCC2)cs1)c1ccccc1	1.02 ± 0.073	1.02 ± 0.09	0.941 ± 0.14	0.995 ± 0.053	1.24 ± 0.087	1.29 ± 0.1	1.01 (active)
O=C(NN=Cc1ccc([N+](=O)[O-])s1)c1ccc(Br)cc1	0.968 ± 0.083	0.858 ± 0.082	0.96 ± 0.09	0.395 ± 0.068	1.18 ± 0.2	1.14 ± 0.28	0.996 (active)
CC[C@@]1(O)C(=O)OCc2c1cc1n(c2=O)Cc2cc3c(CN(C)C)c(O)ccc3nc2-1.Cl	2.27 ± 0.11	1.41 ± 0.12	2.16 ± 0.11	2.12 ± 0.15	2.89 ± 0.17	3.26 ± 0.26	0.725 (active)
COc1ccc(C(=O)N2CC(n3cc(CN4CCCC4=O)nn3)C2)cc1F	1.19 ± 0.1	1.01 ± 0.077	1 ± 0.045	1.05 ± 0.088	1.01 ± 0.067	0.952 ± 0.14	0.999 (active)
CN1CCN(C2=Nc3ccccc3Oc3ccc(Cl)cc32)CC1 [Prestw-132]	1.08 ± 0.22	0.804 ± 0.09	0.812 ± 0.079	0.944 ± 0.054	1.08 ± 0.18	0.961 ± 0.18	1.03 (active)
Cc1ccc(Sc2cc(Sc3ccc(C)cc3)c3noc4c3c2C(=O)c2ccccc2-4)cc1	0.971 ± 0.078	1.03 ± 0.075	0.957 ± 0.09	0.959 ± 0.052	1.28 ± 0.21	1.49 ± 0.38	1.01 (active)
Cc1ncsc1C(=O)NC1CCC(F)(F)CC1	1.06 ± 0.068	1.1 ± 0.088	0.991 ± 0.033	0.68 ± 0.034	1.01 ± 0.057	1 ± 0.1	0.999 (active)
O=C(Nc1cc(C(F)(F)F)cc(C(F)(F)F)c1)c1cc2ccccc2o1	0.961 ± 0.082	1.05 ± 0.08	0.952 ± 0.12	0.953 ± 0.042	1.32 ± 0.25	1.03 ± 0.29	1.01 (active)
